Experimental data taken from PubChem BioAssay AID504334 (NMMLSC, 2011).
Activity calls are given as the source filed them.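 How the source made its calls: active means response relative to DMSO over 150%; inconclusive means yeast strain with under 70 recorded events; inactive means the rest.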

Test: AGP1-GFP expression modulators, hit retest, confirmation, cell-based, flow cytometry, S. cerevisiae, cherry pick set 3 (AID 504334);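 further: median GFP fluorescence per well by flow cytometry over the all cells gate; ratio of sample to mean DMSO control signal so DMSO = 100% not 0%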
Conditions: S. cerevisiae AGP1-GFP strain, 3 h, at 10 µM, stronger effect = higher value

Percent response vs DMSO, inactive:
Cc1ccc(NC(=O)O/N=C2\CCCCC2c2ccc([N+](=O)[O-])cc2[N+](=O)[O-])cc1 (stereo not drawn) 100%
Cc1cc(C)c2ccc(N)nc2c1O 101%
CSc1nc(Nc2ccc(Cl)cc2)c(C#N)c(=O)[nH]1 98.4%
CS(=O)(=O)c1nc(-c2ccc(F)cc2)cc(C(F)(F)F)n1 114%
Cc1ccc(C(=O)Nc2nc(-c3ccccn3)cs2)o1 102%
COc1ccc(N/C=C/C(=O)c2ccc(Cl)cc2)cc1 98.1%
CC(C)Nc1ncnc2ccc(Br)cc12 99.4%
Nc1[nH]c(=O)nc(Nc2ccccc2)c1N=O 101%
CC1=NNC(=O)/C1=C\c1cn(-c2ccccc2)nc1-c1ccc(F)cc1 108%
C/C(=N\NC(=O)c1cccc2ccccc12)c1cccnc1 99.4%
COCCCNc1nc(N)c([N+](=O)[O-])c(Nc2ccccc2OC)n1 103%
CNc1nc(N)c([N+](=O)[O-])c(Nc2cccc(Cl)c2)n1 104%
CC(=O)Nc1ccc(-c2nc3cc(Cl)ccc3o2)cc1 96.1%
Nc1ccc(O)c2c1C(=O)c1ccccc1C2=O 103%
Cc1cccc(Nc2cc(=O)[nH]c(=O)[nH]2)c1C 99.4%
Cc1ccc2c(Cl)cc(Cl)c(O)c2n1 109%
C/C(=C\C(=O)c1ccccc1)Nc1cccc(O)c1 97.1%

Percent response vs DMSO, active:
CC1=CN2C(=N)/C(=C/c3ccc([N+](=O)[O-])o3)C(=O)N=C2S1 569%
